In the supplement of paper PMC12645437, “Orthogonal IMiD-Degron Pairs Induce Selective Protein Degradation in Cells” (ACS Chemical Biology, 2025):
Over roughly 8,300 sequences, “log2 fold change of degron read counts, EGFP-low vs EGFP+ sorted cells (limma voom), compound-induced degradation” has its median near -1.1; the highest 2% begin near 3.2. The sample as a whole holds a higher share of the highest values than the screen did.

T1: CRBN, Q96SW2
T1 chain: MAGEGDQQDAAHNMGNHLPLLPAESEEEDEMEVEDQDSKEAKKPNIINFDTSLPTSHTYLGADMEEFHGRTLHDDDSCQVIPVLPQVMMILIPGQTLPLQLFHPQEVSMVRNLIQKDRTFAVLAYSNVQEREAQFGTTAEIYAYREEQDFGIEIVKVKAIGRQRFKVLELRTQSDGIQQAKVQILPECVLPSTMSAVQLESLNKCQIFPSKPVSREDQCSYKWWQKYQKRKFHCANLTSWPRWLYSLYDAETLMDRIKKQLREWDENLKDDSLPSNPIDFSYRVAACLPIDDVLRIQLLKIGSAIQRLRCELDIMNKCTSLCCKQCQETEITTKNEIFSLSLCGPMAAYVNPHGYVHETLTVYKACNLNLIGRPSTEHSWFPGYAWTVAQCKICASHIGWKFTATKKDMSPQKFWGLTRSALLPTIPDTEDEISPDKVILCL


Target: T1, CRBN, Q96SW2
Test: log2 fold change of degron read counts, EGFP-low vs EGFP+ sorted cells (limma voom), compound-induced degradation; higher = more compound-induced degradation of the degron-EGFP fusion; degrons are variants of IKZF1/3 zinc finger 2; compound dose not given here
Details: Jurkat, 18 h
[1] = compound: compound 19 (5-tert-butyl-thalidomide)
[2] = compound: compound 22 (5-morpholino-thalidomide)
[3] = compound: compound 33 (diphenyl IMiD analogue)
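Also: pooled lentiviral library of zinc finger degron-EGFP fusions in mCherry-positive Jurkat cells, FACS-sorted after compound exposure, with degron abundance counted by next-generation sequencing.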

| Sequence | log2 fold change of degron read counts [1] | log2 fold change of degron read counts [2] | log2 fold change of degron read counts [3] | log2 fold change of degron read counts (compound: thalidomide) |
| --- | --- | --- | --- | --- |
| FFCNVCGAYFTQKGNLLRHIKL [46F_47F_49N_50V_52G_53A_54Y_55F_67L_, Q9UKT9] | -0.163 | 0.227 | 0.144 | -1.05 |
| FMCEICGRNFTQKGNLLRHIKL [46F_47M_49E_50I_52G_53R_54N_55F_67L_, Q9UKT9] | -2.42 | -2.71 | -0.582 | -1.02 |
| FFCSVCGHWFTQKGNLLRHIKL [46F_47F_49S_50V_52G_53H_54W_55F_67L_, Q9UKT9] | -1.15 | -1.58 | -1.38 | -1.26 |
| FTCPICGHLFTQKGNLLRHIKL [46F_47T_49P_50I_52G_53H_54L_55F_67L_, Q9UKT9] | -2.23 | -2.6 | -1.44 | -1.57 |
| FHCPVCGARFTQKGNLLRHIKL [46F_47H_49P_50V_52G_53A_54R_55F_67L_, Q9UKT9] | 1.99 | 2.23 | 0.971 | 0.937 |
| FFCPVCGARFTQKGNLLRHIKL [46F_47F_49P_50V_52G_53A_54R_55F_67L_, Q9UKT9] | 3.35 | 3.29 | 1.72 | 1.35 |
| FECPVCGARFTQKGNLLRHIKL [46F_47E_49P_50V_52G_53A_54R_55F_67L_, Q9UKT9] | 0.67 | -0.349 | 1.42 | 2.94 |
| FVCPVCGARFTQKGNLLRHIKL [46F_47V_49P_50V_52G_53A_54R_55F_67L_, Q9UKT9] | 0.0453 | 2.18 | 0.744 | 2.8 |
| FMCPVCGARFTQKGNLLRHIKL [46F_47M_49P_50V_52G_53A_54R_55F_67L_, Q9UKT9] | -0.509 | 0.0794 | 1.25 | 0.719 |
| FQCPVCGARFTQKGNLLRHIKL [46F_47Q_49P_50V_52G_53A_54R_55F_67L_, Q9UKT9] | -0.395 | 2.27 | 1.08 | 3.63 |
| FCCPVCGARFTQKGNLLRHIKL [46F_47C_49P_50V_52G_53A_54R_55F_67L_, Q9UKT9] | 2.31 | 2.41 | 1.79 | 2.26 |
| FDCPVCGARFTQKGNLLRHIKL [46F_47D_49P_50V_52G_53A_54R_55F_67L_, Q9UKT9] | 3.12 | 1.66 | 1.4 | 2.71 |
| FACPVCGARFTQKGNLLRHIKL [46F_47A_49P_50V_52G_53A_54R_55F_67L_, Q9UKT9] | 3.49 | 2.28 | -0.0911 | 1.06 |
| LSCEICGFICTQKGNLLRHIKL [46L_47S_49E_50I_52G_53F_54I_55C_67L_, Q9UKT9] | 0.617 | 0.753 | 0.094 | 0.23 |
| LRCNQCGFDCTQKGNLLRHIKL [46L_47R_49N_50Q_52G_53F_54D_55C_67L_, Q9UKT9] | -2.4 | -3.02 | -2 | -2.27 |
| FICEICGAVFTQKGNLLRHIKL [46F_47I_49E_50I_52G_53A_54V_55F_67L_, Q9UKT9] | -0.571 | 1.25 | 2.53 | 2.12 |

| Sequence | log2 fold change of degron read counts [1] | log2 fold change of degron read counts [2] | log2 fold change of degron read counts [3] | log2 fold change of degron read counts (compound: thalidomide) |
| --- | --- | --- | --- | --- |
| FECEQCGAIFTQKGNLLRHIKL [46F_47E_49E_50Q_52G_53A_54I_55F_67L_, Q9UKT9] | -2.86 | -2.97 | -1.26 | -0.499 |
| LACEICGFECTQKGNLLRHIKL [46L_47A_49E_50I_52G_53F_54E_55C_67L_, Q9UKT9] | 0.602 | -0.739 | -1.36 | -0.804 |
| FICEICGRMFTQKGNLLRHIKL [46F_47I_49E_50I_52G_53R_54M_55F_67L_, Q9UKT9] | -2.48 | -1.85 | -0.238 | -0.738 |
| FCCPICGATFTQKGNLLRHIKL [46F_47C_49P_50I_52G_53A_54T_55F_67L_, Q9UKT9] | 1.51 | 1.82 | 2.36 | 2.09 |
| FQCPICGATFTQKGNLLRHIKL [46F_47Q_49P_50I_52G_53A_54T_55F_67L_, Q9UKT9] | 0.717 | 2.74 | 2.33 | 3.56 |
| FICPICGATFTQKGNLLRHIKL [46F_47I_49P_50I_52G_53A_54T_55F_67L_, Q9UKT9] | -1.06 | 1.53 | 1.48 | 1.86 |
| FRCPICGATFTQKGNLLRHIKL [46F_47R_49P_50I_52G_53A_54T_55F_67L_, Q9UKT9] | -0.752 | -0.483 | 1.07 | 1.12 |
| FSCPICGATFTQKGNLLRHIKL [46F_47S_49P_50I_52G_53A_54T_55F_67L_, Q9UKT9] | 2.78 | 2.14 | 2.34 | 1.5 |
| FGCPICGATFTQKGNLLRHIKL [46F_47G_49P_50I_52G_53A_54T_55F_67L_, Q9UKT9] | 3.46 | 2.4 | 2.17 | 1.08 |
| FMCPICGATFTQKGNLLRHIKL [46F_47M_49P_50I_52G_53A_54T_55F_67L_, Q9UKT9] | -1.31 | 0.0387 | 2.08 | 1.34 |
| FKCPICGATFTQKGNLLRHIKL [46F_47K_49P_50I_52G_53A_54T_55F_67L_, Q9UKT9] | -1.47 | -2.7 | -2.3 | -1.17 |
| FFCPICGATFTQKGNLLRHIKL [46F_47F_49P_50I_52G_53A_54T_55F_67L_, Q9UKT9] | 2.81 | 3.61 | 1.65 | 1.35 |
| FVCPICGATFTQKGNLLRHIKL [46F_47V_49P_50I_52G_53A_54T_55F_67L_, Q9UKT9] | -0.613 | 1.74 | 1.8 | 2.23 |
| FACPICGATFTQKGNLLRHIKL [46F_47A_49P_50I_52G_53A_54T_55F_67L_, Q9UKT9] | 3.39 | 1.82 | 1.17 | 0.639 |
| FNCPICGATFTQKGNLLRHIKL [46F_47N_49P_50I_52G_53A_54T_55F_67L_, Q9UKT9] | 1.88 | 0.692 | 1.59 | 0.652 |
